About 1,200 (0.86%) of roughly 140,000 compounds were called active. No stated cut-off is given here; in the data, active means activity change below about -25%; inactive means the rest. This excerpt belongs to a sample that is enriched for actives.
biological target: Inositol hexakisphosphate kinase 1 (Homo sapiens) (UniProt Q92551); assay: Primary qHTS assay for small molecule inhibitors of Inositol hexaphosphate kinase 1 (IP6K1); details: ADP-Glo luminescence, 2 h, stronger effect = lower value; further: series mostly up to about 58 µM
From the text: Assay Provider: Huijun Wei, M.S., Ph.D. School of Medicine, Johns Hopkins University, Baltimore, MD Inositol hexakisphosphate kinases (IP6Ks) catalyze pyrophosphorylation of inositol hexakisphosphate (IP6) into inositol 5-diphospho-1,2,3,4,6-pentakisphosphate (IP7), which is involved in numerous areas of cell physiology including glucose homeostasis, blood coagulation and neurological development. Inhibition of IP6Ks may be effective for the treatment of Type II diabetes, thrombosis, and psychiatric disorders. We performed a quantitative high throughput screen (qHTS) of 158,410 compounds for IP6K1 inhibitors using ankinase activity ADP-Glo Max assay. […] Medicinal chemistry SAR efforts in three chemical series identified potent IP6K1 inhibitors, which were further validated in an orthogonal LC-MS IP7 analysis.
PROTOCOL TABLE SEQUENCE No. (e.g., 1, 2, 3, etc.); […] (e.g., Cells, Incubation, Reagent, etc.); VALUE and DESCRIPTION. 1. Reagent, 3 uL of 1.3 mM ATP and 130 uM IP6 mixture in assay buffer was dispensed to a white, 1536-well assay plate. 2. Compound, 23 nL of compounds of the top two doses (57.5 uM and 19.1 uM final concentration) of the libraries were dispensed into the mixture using the Kalypsis pintool. 3. Reagent, 1 uL of 2.4 uM IP6K1 was dispensed to the assay plates. 4. Incubation, 2 hr incubation at room temperature. 5. Reagent, 2 uL of ADP-Glo reagent was added to the wells. 6. Incubation, 1 hr incubation at room temperature. 7. Reagent, 4 uL or ADP-Glo substate was added to the wells. 8. Incubation, 45 min incubation at room temperature. 9. Detection, luminescence signal was detected using the ViewLux microplate imager (PerkinElmer).
On the % scale 0 is the no-effect control and ±100 the full control effect.

Inositol hexakisphosphate kinase 1 (Homo sapiens), sequence (Q92551 whole entry, looked up): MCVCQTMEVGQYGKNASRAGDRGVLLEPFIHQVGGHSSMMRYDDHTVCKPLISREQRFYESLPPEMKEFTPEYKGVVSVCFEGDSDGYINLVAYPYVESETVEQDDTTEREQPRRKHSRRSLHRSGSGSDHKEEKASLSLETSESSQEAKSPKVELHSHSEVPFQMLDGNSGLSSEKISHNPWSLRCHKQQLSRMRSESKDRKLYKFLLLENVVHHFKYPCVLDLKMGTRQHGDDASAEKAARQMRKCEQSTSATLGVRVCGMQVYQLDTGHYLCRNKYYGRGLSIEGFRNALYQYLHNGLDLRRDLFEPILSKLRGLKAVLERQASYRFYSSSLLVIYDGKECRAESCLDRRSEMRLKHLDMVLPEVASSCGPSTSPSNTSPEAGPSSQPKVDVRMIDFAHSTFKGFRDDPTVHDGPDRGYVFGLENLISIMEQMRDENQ

Structure (SMILES)	activity change
C[C@@H]1C[C@@H](O)[C@]2(O)O[C@@H]3C[C@@]4(C=O)C(CC[C@@H]5C4CC[C@]4(C)[C@@H](C6=CC(=O)OC6)CC[C@]54O)C[C@H]3O[C@@H]2O1 (stereo not given in full)	17.6% (inactive)
NC(=O)[C@@H](CC1CC1)[C@@H](CCC(F)(F)F)C(=O)N[C@H]1N=C(c2ccccc2)c2cccc(F)c2NC1=O	10.6% (inactive)
CO[C@]12CC[C@@]3(C[C@@H]1[C@](C)(O)C(C)(C)C)[C@@H]1Cc4ccc(O)c5c4[C@@]3(CCN1CC1CC1)[C@H]2O5	0.147% (inactive)
C/C=C(\C)C(O)C(C)/C=C(C)/C=C/C/C(C)=C/Cc1nc(OC)c(OC)c(O[C@@H]2O[C@@H](C)[C@H](O)[C@@H](O)[C@H]2O)c1C (stereo not given in full)	-8.45% (inactive)
Oc1ccc2c3c1O[C@H]1c4[nH]c5c(N=C=S)cccc5c4C[C@@]4(O)[C@@H](C2)N(CC2CC2)CC[C@]314	-97.1% (active)

From PubChem BioAssay AID1645851 (National Center for Advancing Translational Sciences (NCATS), 2021)
